The source of these data is the supplement of paper PMC7156485.

A number with no mark means an inactive call.
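Also: TDF is a line of transformed human dermal fibroblasts of mesenchymal origin.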

In the experiment the test system is HCC1569. Nature of the experiment: H1.0 immunofluorescence intensity relative to DMSO (% of DMSO); higher = stronger H1.0 induction, active = 140 or more. Conditions: concentration: 10 µM; 24 h. Put shortly: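 Cells were seeded at 800 per well in 384-well plates with RPMI containing 10% FBS; both HCC1569 and TDF lines were used. Compounds were added at 10 µM for 24 h at 37 °C, in triplicate, before fixation in 3.7% formaldehyde and staining with a rabbit anti-H1.0 antibody, an AlexaFluor 647 secondary and DAPI. H1.0 nuclear intensity or cell number is reported as percent of the plate control using the median of replicates, and HCC1569 values were smoothed for positional effects.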
Consider `O=C(O)c1ccccc1Nc1cccc(OCc2ccc3ccccc3n2)c1`, for which the H1.0 immunofluorescence intensity is 106. `C#CC1(O)CCC2C3CCC4=CC(=O)CCC4C3CCC21CC` (stereo not given) [Levonorgestrel]: the H1.0 immunofluorescence intensity is 98.5. `CC1=C2C(=COC(C)C2C)C(=O)C(C(=O)O)=C1O` (stereo not given) [Citrinin]: the H1.0 immunofluorescence intensity is 97.8. For `Br.CN1CCc2cc(O)c(O)cc2C(c2ccccc2)C1` (stereo not given), the H1.0 immunofluorescence intensity is 105. Consider `O=C([O-])CCC(NC(=O)c1ccccc1C(=O)[O-])C(=O)[O-].[Na+].[Na+].[Na+]` [Phthalamoyl-L-glutamic acid trisodium], for which the H1.0 immunofluorescence intensity was 170 (active). With `O=C1CCc2cc(OCCCCc3nnnn3C3CCCCC3)ccc2N1` [Cilostazol], the H1.0 immunofluorescence intensity is 97. For `CN(C)CCOC(C)(c1ccccc1)c1ccccn1.O=C(O)CCC(=O)O` (stereo not given) [Doxylamine succinate], the H1.0 immunofluorescence intensity is 87.7. Next, `COc1ccc(CCN(C)CCc2ccc(OC)c(OC)c2)cc1OC.Cl` [YS-035 hydrochloride]: 98.3. For the compound `CCCN(CCC)CC1CCCCN1CCNC(=O)N1c2ccccc2C(=O)Nc2cccnc21` (stereo not given), the H1.0 immunofluorescence intensity is 100.

As for `CCN(CC)C(C)C(=O)N1c2ccccc2Sc2ccccc21.Cl` (stereo not drawn) [10-(alpha-Diethylaminopropionyl)-phenothiazine hydrochloride], the H1.0 immunofluorescence intensity was 85.9. Regarding `CCN(CC)C(=O)C(C#N)=Cc1cc(O)c(O)c([N+](=O)[O-])c1` [Entacapone], the H1.0 immunofluorescence intensity is 105. As for `CC(=O)OC1(C(C)=O)CCC2C3C=C(Cl)C4=CC(=O)C5CC5C4(C)C3CCC21C` (stereo not given) [Cyproterone acetate], the H1.0 immunofluorescence intensity is 98.5.

For the compound `FC(F)(F)c1ccccc1-n1ccnc1` [1-[2-(Trifluoromethyl)phenyl]imidazole], the H1.0 immunofluorescence intensity is 108.

Turning to `Cc1cc(Nc2ncc3cc(-c4c(Cl)cccc4Cl)c(=O)n(C)c3n2)ccc1F`, the H1.0 immunofluorescence intensity is 187 (active). Turning to `C=CCc1ccc(O)c(-c2cc(CC=C)ccc2O)c1` [Magnolol], the H1.0 immunofluorescence intensity is 83.

Take `CC(C)[N+](C)(CCOC(=O)C1c2ccccc2Oc2ccccc21)C(C)C.[Br-]` [Propantheline bromide]: the H1.0 immunofluorescence intensity was 96.9.

In the case of `Cc1cccc(Nc2ccccc2C(=O)O)c1C` [Mefenamic acid], the H1.0 immunofluorescence intensity is 90.5. For the compound `Cc1cc(C)c(S(=O)(=O)Nc2cccc(C(F)(F)F)c2)c(C)c1`, the H1.0 immunofluorescence intensity is 104. Next, `CC(=O)OC1C(C)OC(Oc2c(-c3ccc(O)cc3)oc3cc(O)cc(O)c3c2=O)C(O)C1OC(C)=O` (stereo not given) [RSK Inhibitor, SL0101]: 107. For the compound `CC(C[N+](C)(C)C)OC(N)=O` (stereo not drawn) [Carbamyl-beta-methylcholine], the H1.0 immunofluorescence intensity was 108. As for `CC12CCc3occc3C1CCC13CC(CCC12)C(O)(CO)C3` (stereo not given) [Cafestol], the H1.0 immunofluorescence intensity is 88.2. On to `Cc1cc(C(C)(C)C)c(O)c(C)c1CC1=NCCN1.Cl` [Oxymetazoline.HCl], for which the H1.0 immunofluorescence intensity was 98.2. Next, `Cl.Cl.Cl.Ic1ccc(N2CCN(Cc3c[nH]c4ncccc34)CC2)cc1` [L-750,667 trihydrochloride]: 108; `COc1ccccc1N1CCN(CCCNc2cc(=O)n(C)c(=O)n2C)CC1.Cl` [Urapidil hydrochloride]: 103. With `N#Cc1cc2nc([O-])c([O-])nc2cc1[N+](=O)[O-].[Na+].[Na+]` [CNQX disodium], the H1.0 immunofluorescence intensity was 101.

For the compound `O=P(O)(O)C(Cl)(Cl)P(=O)(O)O` [Clodronic acid], the H1.0 immunofluorescence intensity is 102. As for `CN1CCN2c3ccccc3Cc3ccccc3C2C1.Cl` (stereo not given) [Mianserin.HCl], the H1.0 immunofluorescence intensity was 96.2. For `CCCCCCCOc1cc2c(cc1/C(C)=C/c1ccc(C(=O)O)cc1)C(C)(C)CCS2(=O)=O` the value was 102; for `CN(C)C(=N)N=C(N)N` [Metformin], 101; for `O=c1c(O)c(-c2ccccc2O)oc2cc(O)cc(O)c12` [Datiscetin], 87.7. Take `Cn1cnc2c(NC3CCCC3)ncnc21` [N6-Cyclopentyl-9-methyladenine]: the H1.0 immunofluorescence intensity is 159 (active).

Regarding `O=C1Nc2ccc(Cl)cc2C(C#CC2CC2)(C(F)(F)F)O1` (stereo not given) [Efavirenz], the H1.0 immunofluorescence intensity is 111. As to `COC1C(OC(=O)C=CC=CC=CC=CC(=O)O)CCC2(CO2)C1C1(C)OC1CC=C(C)C` (stereo not given) [Fumagillin], the H1.0 immunofluorescence intensity is 91.2.

For `CC1=NS(=O)(=O)c2cc(Cl)ccc2N1` [Diazoxide], the H1.0 immunofluorescence intensity was 101. `CCCCCCCCCCCCCCCCOCC(COP(=O)([O-])OCC[N+](C)(C)C)OC(=O)NC` (stereo not given): the H1.0 immunofluorescence intensity was 101. `O=C1NC(c2cccc([N+](=O)[O-])c2)=CCN1c1ccccc1O`: the H1.0 immunofluorescence intensity is 94.9. Take `CN(C)CCCOC1C(C(O)CO)OC2OC(C)(C)OC21.Cl` (stereo not given) [Amiprilose hydrochloride]: the H1.0 immunofluorescence intensity was 91.5.

For `Cl.Cl.c1ccc2c3c([nH]c2c1)C1C2CCC(C4CCCNC42)N1CC3` (stereo not given), the H1.0 immunofluorescence intensity is 101.

On to `CCCCCCCCC=CCCCCCCCCCCCCC(=O)O` [14(E)-Tricosenoic acid], for which the H1.0 immunofluorescence intensity is 104. `Cc1cnc(-c2cc(N3CCN(C(=O)CCS(C)(=O)=O)CC3)ncc2Cl)c(C)c1.Cl`: the H1.0 immunofluorescence intensity was 104.
